Bioassay records as filed in PubChem BioAssay.
D1 antagonist = antagonists of human D1 dopamine receptor; HEK293 TREx D1 cells, calcium flux, dopamine EC80; hits give low values; AID 504652; activity change, negative = inhibition, % at 10 µM; actives 3.2% (n = 360,000); P21728; in the data active means activity change below about -30%; further: on the % scale 0 is the no-effect control and ±100 the full control effect
Target sequence (P21728 whole entry, looked up): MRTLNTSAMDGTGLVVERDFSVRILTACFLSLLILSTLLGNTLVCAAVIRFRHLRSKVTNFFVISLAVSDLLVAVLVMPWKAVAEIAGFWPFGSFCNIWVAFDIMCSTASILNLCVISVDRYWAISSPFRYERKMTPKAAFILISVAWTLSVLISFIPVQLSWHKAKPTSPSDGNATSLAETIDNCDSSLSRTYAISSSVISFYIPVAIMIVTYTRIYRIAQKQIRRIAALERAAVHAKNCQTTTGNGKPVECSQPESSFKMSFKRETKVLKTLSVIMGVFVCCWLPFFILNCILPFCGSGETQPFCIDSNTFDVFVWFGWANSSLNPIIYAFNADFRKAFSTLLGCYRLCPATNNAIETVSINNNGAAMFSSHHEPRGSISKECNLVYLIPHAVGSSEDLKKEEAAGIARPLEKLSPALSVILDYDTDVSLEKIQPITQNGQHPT
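Kinetic fluorescence of a calcium dye serves as the read-out. D1-expressing Hek293 Trex cells, induced overnight at 30 C, are exposed to compound for 180 s before an EC80 dopamine addition, then read 180 s further.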
D1 ag = activates the human D1 dopamine receptor; AID 504660; P21728; HEK293 T-REx D1 cells, calcium flux, agonist mode; actives 1% (n = 360,000); activation, % at 2 µM; in the data active means activation above about 30%; further: 0% is about no effect
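Inducible HEK293 T-REx D1 cells, force-coupled to calcium signalling, were plated at 4000 cells/well with tetracycline and held overnight at 30 C. After no-wash calcium dye loading, compound-evoked calcium rise over 180 s flagged agonists.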
DRD3 agonist = D3 dopamine receptor (human) agonism; P35462; max activation, %; actives 0.58% (n = 410,000); D3R DiscoveRx beta-arrestin cells, luminescence, 90 min; in the data active means max activation above about 30%; further: 0% is about no effect
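Agonist-mode cell screen: cells plated at 1500/well and incubated overnight at 37 °C, then exposed to library compounds for 90 min at 37 °C. Detection reagent was added for 30–60 min at room temperature, and luminescence was read.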
D3 antag = D3 dopamine receptor (human) antagonism; max response, negative = inhibition, %; D3R cells, DiscoveRx beta-arrestin luminescence, antagonist mode; hits give low values; P35462; AID 652054; actives 2.5% (n = 360,000); in the data active means max response below about -50%; inconclusive means no clear call, values can overlap the other calls; further: on the % scale 0 is the no-effect control and ±100 the full control effect
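Cells plated overnight at 1500 cells/well, then exposed to library compounds with dopamine controls for 90 minutes at 37 degrees C. DiscoveRx reagent added for 30–60 minutes at room temperature; luminescence read, quantitative HTS format.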
D1 PAM = human D1 dopamine receptor positive modulation | P21728 | HEK293 TREx D1 cells, calcium flux, dopamine EC20 potentiation | potentiation, % at 10 µM | actives 0.036% (n = 360,000); in the data active means potentiation above about 30%; further: 0% is about no effect
Starred values were filed as active, the others as inactive; ? = inconclusive; · = no result given; ! = a repeat was not active. The list is not random: actives were taken first. Their share in the collection is about 6%.

SMILES | D1 antagonist | D1 ag | DRD3 agonist | D3 antag | D1 PAM
CN1CCN(C(=O)c2ccc(-c3ccc(F)c(F)c3)c3ccoc23)CC1 | · | · | -11 | -59* | ·
Cc1ccc(S(=O)(=O)Nc2cccc3cccnc23)c([N+](=O)[O-])c1 | 19 | 2 | -11 | -56* | -3
CC(=O)c1ccc(-n2c(C)c(C(C)=O)c3cc(O)ccc32)cc1 | -22 | 4 | 3 | -8 | 4
Cc1cc2c(s1)c1cnn(Cc3cccc(F)c3)c(=O)c1n2C | 5 | 0 | · | · | 1
CC(=O)c1ccc(-c2csc3ncnc(Sc4nnnn4C)c23)cc1 | -4 | 9 | · | · | 6
COc1ccc(N2CCN(C(c3ccccc3)c3nnnn3C(C)(C)C)CC2)cc1 (configuration not stated) | · | · | 6 | -11 | ·
O=C(NCc1ccccc1)c1cccc(COc2cc(Cl)ccc2Cl)c1 | -2 | 12 | -5 | -72* | 12
COc1ccc(NC(=O)Nc2nnc(N(C)C3CCCCC3)s2)c(OC)c1 | 5 | 0 | 1 | · | 0
Cc1cccc(NC(=O)c2ccc(S(=O)(=O)N(C)C)cc2)c1 | -17 | 1 | -6 | 0 | -7
Cc1ccc(/C=N/NC(=O)c2nnn(-c3nonc3N)c2-c2ccc3c(c2)OCO3)s1 | 71 | 49* | 4 | -16 | 36*
O=C(NC1=NCCS1)c1cc(-c2ccccc2)nn1-c1ccccc1 | -47* | 4 | 1 | -8 | 0
N#Cc1cc2c(nc1SCc1cccc(Cl)c1)CCCCC2 | -39* | 2 | -2 | -3 | -3
COc1ccc(NS(=O)(=O)c2ccc(-n3nnc4ccccc43)c([N+](=O)[O-])c2)cc1 | -3 | 36* | 0 | -17 | -11
C[C@@H](CSc1ccccc1)CN1CC[C@H](O)CCC1=O | -31* | -1 | 4 | 23 | 1
CCNC(=S)NNC(=O)c1cc(-c2ccc(OCC)cc2)nc2ccccc12 | -33* | 8 | 11 | -7 | -6
NC(=O)CC(NC(=O)Cc1ccc(Cl)cc1)c1ccc(NC2CC3CCC2C3)c([N+](=O)[O-])c1 (configuration not stated) | 6 | 2 | -8 | -63* | 1
CSc1oc(-c2ccco2)nc1S(=O)(=O)c1ccccc1 | 10 | 0 | -4 | 7 | 8
Clc1ccc(Nc2nnc(Cc3ccncc3)c3ccccc23)cc1 | · | · | 3 | · | ·
Nc1sc2c([n+]1CCCS(=O)(=O)[O-])CCCC2 | -31* | 4 | 2 | 4 | -4
COc1cc2c(cc1OC)C(c1cc3cc(C)ccc3[nH]c1=O)N(C(=O)c1ccco1)CC2 (configuration not stated) | 12 | 4 | 37* | 10 | 2
CCNC(=O)C1CCCN(C(=O)c2ccc(F)c(Cl)c2)CC1 (configuration not stated) | · | · | 4 | -1 | ·
COc1cccc(CCN2CCC(CNS(=O)(=O)c3cc(-c4cc(C)no4)ccc3C)CC2)c1 | -55* | 29 | -17 | ? | -14
COc1ccc(CN2C(=O)CC(Cc3cc(C)cc(C)c3)C2=O)cc1OC (configuration not stated) | -43* | 2 | 3 | 15 | -9
Cc1ccccc1Cn1c(=O)n(-c2ccc(Cl)cc2)c(=O)c2c3c(sc21)CCCC3 | 10 | 0 | 6 | · | 2
COc1ccc(NC(=O)NC2COc3ccccc3C2)c(OC)c1 (configuration not stated) | -5 | -2 | 3 | · | -2
SMILES | D1 antagonist | D1 ag | DRD3 agonist | D3 antag | D1 PAM
Cc1ccc(C(=O)CN2CCN(c3ccccn3)CC2)c(C)c1 | -9 | 5 | 48* | 11 | 0
Cc1ccc(S(=O)(=O)N2CC3(O)CN(C(=O)OC(C)C)N(C(=O)OC(C)C)CC3(OC(=O)Nc3cccs3)C2)cc1 (configuration not stated) | · | · | 3 | 28 | ·
CC(=O)OCC(=O)[C@@]1(O)CC[C@H]2[C@@H]3CCC4=CC(=O)CC[C@]4(C)C3=CC[C@@]21C | · | · | -3 | · | ·
CCOC(=O)c1cc(C(=O)OCC)c2ccccn2c1=O | -33* | 1 | 1 | -9 | -3
COc1ccc(S(=O)(=O)N(CC(=O)Nc2ccccc2Br)Cc2ccccc2)cc1 | 15 | 44* | 20 | · | 0
COc1ccc(C(CNC(=O)COc2ccc(C)cc2)N2CCCCC2)cc1 (configuration not stated) | 2 | -1 | -27 | · | -2
CCOC(=O)C1CCCCN1Cc1ccc(OC)c(OC)c1 (configuration not stated) | -5 | 0 | -10 | 1 | 0
O=C(COc1ccc(C(=O)c2ccccc2)cc1)NC1CCCCC1 | -31* | 13 | 12 | 3 | -3
CCC1(C)Cc2ccccc2-c2nc(NCCO)[nH]c(=O)c21 (configuration not stated) | · | 0 | -7 | -52* | -3
Cc1cc(OCc2cc(C(=O)N(C)C3CCOCC3)no2)cc(C)c1Cl | -6 | 15 | 1 | 0 | -5
COc1ccc(CCn2c3c(c(=O)[nH]c2=O)C(NC(=O)c2ccccc2OC)(C(F)(F)F)C(=O)N3)cc1OC (configuration not stated) | -11 | 2 | -11 | · | -1
CCN(CC(=O)Nc1cc(OC)ccc1OC)Cc1nc2ccccc2c(=O)[nH]1 | -39* | 1 | 5 | 24 | -3
Cc1ccc(Oc2ccc(NC(=O)C3=CC=CN4CCS(=O)(=O)N=C34)cc2)cc1 | 2 | 32* | -22 | 9 | -9
CCN(CC)c1ccc2c(c1)OC(N)=C(C#N)C2c1cccnc1 (configuration not stated) | 10 | 86* | 4 | 5 | -4
CC1CC(C)CN(C(=O)/C(=C\c2ccccc2)c2ccccc2)C1 (configuration not stated) | 3 | 1 | 2 | 0 | 0
Cc1cccc(C)c1N1CCN(C(=O)Nc2ccc3c(c2)OCCO3)CC1 | -34* | 20 | -3 | ? | -6
CNc1ccc2ncc(-c3cccc(C(=O)N(C)C)c3)n2n1 | · | · | 10 | 3 | ·
CCCCCCN(C(=O)CCCCCN1C(=O)NC(c2ccccc2)C(C(=O)OCc2ccccc2)=C1C)C(C(=O)NCCCC)c1ccc(OCC(=O)OC)c(C(=O)OC)c1 (configuration not stated) | -54* | 38* | · | · | -5
COc1ccc(S(=O)Cc2ccc(C(=O)NCc3cccc(OC)c3)o2)cc1 (configuration not stated) | -35* | 2 | 0 | 4 | -2
COc1ccc(-c2nsc(NC(=O)COc3ccc(C)c(C)c3)n2)cc1 | -3 | 2 | 5 | · | 0
CSc1ccc(CN2CCC(C)(Oc3ccc(F)cc3)C2)cc1 (configuration not stated) | · | · | -11 | -112* | ·
O=S(=O)(c1cccs1)N1CCC(Cc2ccccc2)CC1 | -42* | 11 | 2 | 9 | 0
Cn1c(CNC2CCCCC2)c(C#N)c2ccccc21 | -23 | 0 | -6 | -77* | -3
